# Data: PubChem BioAssay AID540277 (National Center for Advancing Translational Sciences (NCATS), 2011)
# The campaign covered roughly 320,000 compounds. About 55 (0.02%) were called active. Roughly 3% stayed inconclusive and do not appear here. Cut-off read from the data, not from the text of the source: active = potentiation above about 80%; inconclusive = between about 30% and that limit; inactive = weaker than that. The sample as a whole holds a higher share of actives than the screen did.
# Molecular target: Transient receptor potential cation channel subfamily V member 1 (Homo sapiens) (UniProt Q8NER1)
# Assay: HTS Assay for Compounds that Act as Potentiators of the Vanilloid Receptor 1; note: 0% is about no effect
# Conditions: TRPV1-expressing cells, Fluo-8 calcium influx, capsaicin EC20 potentiation; at 8.33 µM; stronger effect = higher value
# Description: The transient receptor potential ion channel, family V, number 1, (TRPV1) is one of the most important molecular transducers of painful stimuli and a potential target for analgesic drug development. Although recent clinical trials with orthosteric antagonists have not produced a successful drug because of a hyperthermia side effect and their tendency to block thermal noxious pain, this ion channel is undeniably well placed in the pain pathway, and the idea of blocking pain signals before they enter the CNS is an excellent concept and of proven efficacy when TRPV1 agonists are used. We propose a new approach involving allosteric modulation to impose an activity-dependent constraint within the context of inflammation and tissue damage that would alter the responsiveness of the channel in a way that an orthosteric vanilloid antagonist cannot achieve. We believe that the allosteric modulator approach has not been explored for this target. The main goal of this proposal is to identify additional, new, potent allosteric modulators of TRPV1 that can be used to investigate TRPV1 function. Our recent report provides evidence of proof of concept, but the compounds are just at the edge of utility in terms of potency. […] The question of whether they can be used as analgesic agents is complex, but if suitable compounds are identified then testing for analgesic properties will be conducted. NIH Chemical Genomics Center [NCGC] NIH Molecular Libraries Probe Centers Network [MLPCN] MLPCN Grant: MH089480-1A1 Assay Submitter (PI): Michael Iadarola, National Institute of Dental and Cranofacial Research
# Upon TRPV1 activation in TRPV1 cells, the channel opens and extracellular cations flow through the channel into the cytosol. A calcium binding dye (Fluo-8) becomes fluorescent when bound to calcium. This dye is pre-loaded into cells and is used as a marker for calcium influx. The amount of accumulated calcium is precisely quantified using the FDSS kinetic reader and the calcium dye. For the HTS assay, freshly prepared cells are plated at a density of 2000/well in 3 ul medium in 1536-well plates and cultured overnight at 35.5C. Cells will be loaded with 1 ul of the homogeneous calcium dye (ABD Bioquest) at room temperature for 40 to 90 minutes. Plates will be loaded into the FDSS kinetic reader and a 1 sec / cycle for 10 second baseline signal will be measured. Compound library will then be added with a pintool at 23 nl and measured kinetically for 3 minutes. This portion of the read is considered the agonist portion of the screen. Following the 3 minutes of incubation, an on board pipettor will deliver 1 ul of capsaicin for a final concentration equal to the EC20. Signal will be measured kinetically for an additional 2 minutes. This portion of the read is considered the allosteric enhancer portion of the screen. The FDSS reader has a standard filter set capable of measuring calcium bound Fluo-8 (ex=480 and em=520 nm).
# Transient receptor potential cation channel subfamily V member 1 (Homo sapiens), sequence (Q8NER1 whole entry, looked up): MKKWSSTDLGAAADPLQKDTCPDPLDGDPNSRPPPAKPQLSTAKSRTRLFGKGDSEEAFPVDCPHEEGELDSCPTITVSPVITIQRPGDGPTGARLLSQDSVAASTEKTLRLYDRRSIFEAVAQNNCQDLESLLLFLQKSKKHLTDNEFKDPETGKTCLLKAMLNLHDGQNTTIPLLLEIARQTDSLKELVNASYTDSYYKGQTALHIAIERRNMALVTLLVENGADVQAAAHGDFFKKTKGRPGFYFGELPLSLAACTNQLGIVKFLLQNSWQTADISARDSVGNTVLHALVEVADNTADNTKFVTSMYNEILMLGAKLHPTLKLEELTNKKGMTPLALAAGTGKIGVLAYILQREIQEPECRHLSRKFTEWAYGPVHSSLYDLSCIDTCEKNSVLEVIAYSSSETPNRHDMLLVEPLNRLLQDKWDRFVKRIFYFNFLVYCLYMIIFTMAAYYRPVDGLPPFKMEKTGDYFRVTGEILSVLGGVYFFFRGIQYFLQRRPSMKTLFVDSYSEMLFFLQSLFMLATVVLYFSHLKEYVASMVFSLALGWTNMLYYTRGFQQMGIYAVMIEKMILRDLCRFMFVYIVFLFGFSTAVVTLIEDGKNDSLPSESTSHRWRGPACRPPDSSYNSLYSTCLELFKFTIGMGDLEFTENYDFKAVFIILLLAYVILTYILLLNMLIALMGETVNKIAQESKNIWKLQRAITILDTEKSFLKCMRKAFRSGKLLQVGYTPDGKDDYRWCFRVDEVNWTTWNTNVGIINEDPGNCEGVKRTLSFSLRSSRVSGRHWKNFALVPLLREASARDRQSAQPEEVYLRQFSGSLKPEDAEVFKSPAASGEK
row,Structure (SMILES),potentiation
1,CCc1sc(C(=O)N2CCN(CC(=O)Nc3cccc(F)c3)CC2)cc1C,-11.7% (inactive)
2,O=S(=O)(NCc1ccccc1Br)c1ccccc1Br,5.51% (inactive)
3,CCCCN1C(=O)C(=O)N(CC(=O)Nc2cccc(C(C)=O)c2)C1=O,6.11% (inactive)
4,COc1ccc(C(=O)N2CCN(c3ccc(C(C)=O)cc3F)CC2)cc1S(=O)(=O)NC1CC1,-8.79% (inactive)
5,COC(=O)c1cc(Oc2ccc(S(=O)(=O)N3CCOCC3)cc2[N+](=O)[O-])cc(C(=O)OC)c1,10.8% (inactive)
6,Cc1cc(C)cc(OCC(=O)OCC(=O)NC2CCCC2)c1,19.9% (inactive)
7,O=C(COc1ccccc1Cl)N1N=C(c2cccs2)CC1c1ccco1 (stereo unspecified),-9.15% (inactive)
8,COC(=O)c1ccc(-c2c(-c3ccccc3)ncc3cc(OC)c(OC)cc23)cc1,-0.0919% (inactive)
9,O=C(CN1CCN(S(=O)(=O)c2ccc(Cl)s2)CC1)N1CCCCC1,-6.4% (inactive)
10,CCc1cc(C(=O)Nc2nnc(C3CC3)s2)sc1C,-13.7% (inactive)
11,Cc1c(C(=O)NNC(=O)c2ccncc2)oc2ccccc12,-17.2% (inactive)
12,O=c1ccc(S(=O)(=O)N2CCCC2)cn1Cc1nc(-c2ccccc2)no1,-29.3% (inactive)
13,CC(C)n1ncc2c(C(=O)Nc3ccc(CC#N)cc3)cc(C3CC3)nc21,-24.2% (inactive)
14,O=S(=O)(Nc1cccc2cccnc12)c1cccc2cccnc12,16.1% (inactive)
15,COc1ccccc1C(=O)Nc1ccc(OCC(=O)N2CCCCC2)cc1,-9.6% (inactive)
16,O=C(OCC(=O)N1CCc2ccccc21)c1ccc([N+](=O)[O-])cc1,-20.6% (inactive)
17,COc1ccccc1NC(=O)COC(=O)COc1ccccc1F,3.99% (inactive)
18,O=C(Nc1ccccc1N1CCOCC1)c1ccncc1,17.2% (inactive)
19,CCOC(=O)C1=C(COC(=O)[C@H](C)NS(=O)(=O)c2ccccc2F)NC(=O)NC1C (stereo partly specified),-3.56% (inactive)
20,COc1ccc(-c2cc(C(=O)NCCCN3CCCC3=O)c3ccccc3n2)cc1OC,-7.67% (inactive)
21,O=S(=O)(NCCc1ccccn1)c1cc(Cl)cc(Cl)c1O,2.4% (inactive)
22,CCN1C(=O)C(=O)N(CC(=O)Nc2cc(C)ccc2C)C1=O,4.41% (inactive)
23,CCN(CC)S(=O)(=O)c1ccc(OC)c(NC(=O)CCc2c(C)noc2C)c1,-15% (inactive)

row,Structure (SMILES),potentiation
1,CCOC(=O)c1sc(=NC(=O)/C=C/c2cccs2)n(C)c1C,-3.16% (inactive)
2,CCN(c1ccccc1)S(=O)(=O)c1ccc(OCC(=O)N2CCCC2)cc1,-12.3% (inactive)
3,CN(C)CCN=c1cc(-c2ccccc2)oc2ccc(Cl)cc12,-6.88% (inactive)
4,CCOc1ncccc1C(=O)OCC(=O)Nc1cccc(S(=O)(=O)N2CCCCCC2)c1,-26.2% (inactive)
5,NC(=O)C1CCN(C(=O)c2ccc(F)c(S(=O)(=O)N3CCOCC3)c2)CC1,-7.69% (inactive)
6,CC(C(=O)Nc1ccc(S(=O)(=O)N2CCCC2)cc1)N(C)Cc1ccc(F)cc1 (stereo unspecified),-18.2% (inactive)
7,CN(c1ccccc1)S(=O)(=O)c1cccc(NC(=O)Cc2ccc(Cl)cc2)c1,-2.65% (inactive)
8,O=C(CSc1ccccc1)Nc1cccc(S(=O)(=O)N2CCCCC2)c1,-6.03% (inactive)
9,O=S(=O)(c1ccc(SCc2ccccc2)nc1)N1CCCCCC1,-6.24% (inactive)
10,O=C(NCc1ccccc1CN1CCCC1)c1cccc(S(=O)(=O)Nc2ccc(F)cc2)c1,-2.77% (inactive)
11,CN(C(=O)CSc1nnc(-c2ccc(C(C)(C)C)cc2)n1C)C1CCS(=O)(=O)C1 (stereo unspecified),-2.39% (inactive)
12,Cc1noc(C)c1C(=O)NCC1COc2ccccc2O1 (stereo unspecified),-2.08% (inactive)
13,Cc1ccc(-c2nn(-c3ccccc3)cc2C(=O)NC2CCC(O)CC2)cc1 (stereo unspecified),-7.64% (inactive)
14,Cc1ccc2ccc3c(c2n1)NS(=O)(=O)c1ccccc1-3,18.5% (inactive)
15,COc1ccc(CN2CCN(C(=O)c3cc(C4CC4)nn3-c3ccccc3)CC2)cc1F,1.31% (inactive)
16,COc1cccc(NC(=O)COC(=O)/C=C/c2ccco2)c1,11% (inactive)
17,O=C(OCC(=O)N1CCOCC1)c1ccc2ccccc2c1,17.8% (inactive)
18,Cc1cc(C(=O)COc2ccc(Br)cc2F)c(C)n1C1CC1,-6.81% (inactive)
19,CC1CN(/C=C/C(=O)C(F)(F)F)CC(C)O1 (stereo unspecified),11.7% (inactive)
20,Cc1ccc(OCCC(=O)Nc2ccc(S(=O)(=O)Nc3nccs3)cc2)cc1,17.5% (inactive)
21,CC(C)C(C)NC(=O)COc1ncnc2ccccc12 (stereo unspecified),5.13% (inactive)
22,O=C(NCC1CCCO1)c1cc2c(s1)CCCC2 (stereo unspecified),-3.61% (inactive)
23,COCC(C)NC(=O)COc1nncc2ccccc12 (stereo unspecified),80.9% (active)

row,Structure (SMILES),potentiation
1,CCCc1ccc(C(=O)COC(=O)CN2C(=O)NC3(CCCCC3C)C2=O)cc1 (stereo unspecified),-5.74% (inactive)
2,CN(CC(=O)NC1CCN(Cc2ccccc2)CC1)S(=O)(=O)c1ccc(Cl)s1,6.87% (inactive)
3,COc1ccc(C(C[N+](=O)[O-])n2nc(C)cc2C)cc1 (stereo unspecified),0.93% (inactive)
4,Cn1c(SCC(=O)Nc2ccc(N3CCOCC3)cc2)nnc1C(F)(F)F,1.26% (inactive)
5,COc1ccccc1/C=C/C(=O)OCC(=O)NC1CCCCCC1,-11.2% (inactive)
6,Cc1cc(C)cc(-c2nnc(SCC(=O)NC3CC3)o2)c1,-9.15% (inactive)
7,O=C(c1cc2ccccc2o1)N1CCN(S(=O)(=O)c2ccc(Cl)s2)CC1,-15.9% (inactive)
8,Cc1ccc(NC(=S)N(CCN2CCCCC2)Cc2ccco2)cc1C,2.55% (inactive)
9,Cc1ccc(-c2ccc(/C=C(\C#N)C(N)=S)o2)c([N+](=O)[O-])c1,-9.36% (inactive)
10,CC1CCCN(C(=O)CN2C(=O)c3ccccc3S2(=O)=O)C1 (stereo unspecified),7.53% (inactive)
11,Cc1nc2ccc(NC(=O)C3CCCCC3)cc2s1,-2.49% (inactive)
12,Cc1ccc(C(=O)NCC(c2cccs2)N(C)C)cc1S(=O)(=O)N1CCOCC1 (stereo unspecified),2.03% (inactive)
13,O=C(COC(=O)Cc1ccccc1F)NCCc1ccccc1,-16% (inactive)
14,CC1(C)O[C@@H]2[C@H](O1)[C@@H](COS(=O)(=O)O)O[C@H]2n1cnc2c(=O)[nH]cnc21,8.79% (inactive)
15,CCN(CC(=O)Nc1c(F)cccc1F)C(=O)c1ccc(-c2ccc(C(C)=O)cc2)o1,-3.51% (inactive)
16,O=C(COC(=O)CNC(=O)C1CCCCC1)NCc1ccccc1,-6.14% (inactive)
17,CC(C)n1ncc2c(C(=O)NCc3ccccc3CN(C)C)cc(C3CC3)nc21,3.73% (inactive)
18,CC1CC(=O)Nc2ccccc2N1C(=O)COc1ccc2cc(Br)ccc2c1 (stereo unspecified),-0.32% (inactive)
19,NS(=O)(=O)c1ccc(CNC(=O)c2cccc(S(=O)(=O)N3CCc4ccccc43)c2)cc1,23.8% (inactive)
20,Cc1csc2nc(COC(=O)c3cccc(N(C)C)c3)cc(=O)n12,15% (inactive)
21,COc1ccccc1N1CCN(CC(=O)Nc2ccnn2C2CCCC2)CC1,4.7% (inactive)
22,COc1ccc(NC(=O)CC2SC(N3CCCCC3)=NC2=O)cc1OC (stereo unspecified),1.27% (inactive)
23,CC(=O)Nc1ccc(Nc2cc(C)nc(Nc3ccc(NC(C)=O)cc3)n2)cc1,13.9% (inactive)

row,Structure (SMILES),potentiation
1,COc1cc(C#Cc2ccc3cc(CCCO)oc(=O)c3c2)cc(OC)c1,2.73% (inactive)
2,O=C(N[C@@H](Cc1c[nH]c2ccccc12)C(=O)O)OCC1c2ccccc2-c2ccccc21,1.56% (inactive)
3,O=C(NCCc1ccc(F)cc1)c1ccc2nccnc2c1,-3.52% (inactive)
4,COc1ccc(CCNC(=O)COc2ccc3c(c2)OCO3)cc1,18.8% (inactive)
5,CC(C)(C)C(=O)CSc1ccc(S(=O)(=O)N2CCCC2)cn1,5.19% (inactive)
6,Oc1ccc(Cl)cc1C1C=C(c2ccc3c(c2)OCO3)NC(c2ccc(F)c(Br)c2)N1 (stereo unspecified),3.03% (inactive)
7,N#Cc1ccccc1S(=O)(=O)N1CCN(Cc2c(O)ccc3ccccc23)CC1,0.42% (inactive)
8,CCN(CC)CCN1C(=O)C(=O)/C(=C(/O)c2cnn(-c3ccccc3)c2C)C1c1cccs1 (stereo unspecified),-0.404% (inactive)
9,Cc1ccc(NC(=S)N(CCCN2CCC(C)CC2)Cc2ccco2)cc1,8.22% (inactive)
10,CSCCC(NC(=O)c1ccccc1)C(=O)N1CCN(Cc2ccc(Cl)cc2)CC1 (stereo unspecified),10.6% (inactive)
11,O=C(COC(=O)c1c(Cl)cccc1Cl)Nc1cccc(S(=O)(=O)NC2=NCCCCC2)c1,4.82% (inactive)
12,CCOCc1c(C(=O)N2CCN(Cc3ccc(Br)s3)CC2)oc2ccccc12,-19.8% (inactive)
13,COc1ccc(-c2sc3ccc(OC)cc3c2C#Cc2ccccn2)cc1,-1.97% (inactive)
14,COc1ccc(S(=O)(=O)Nc2cccc3cccnc23)c(N)c1,13.6% (inactive)
15,Cc1ccc(-n2nc(C)c(C(=O)O)c2-n2cccc2)cc1,21.9% (inactive)
16,COc1cccc(C(=O)c2sc3nc(-c4ccccc4)cc(C(F)(F)F)c3c2N)c1,-4.5% (inactive)
17,CN(CCOc1ccccc1)C(=O)c1cc(-c2ccco2)nc2ccccc12,1.05% (inactive)
18,Cc1cccc(NS(=O)(=O)c2cccc(C(=O)NNC(=O)c3ccccc3O)c2)c1,-12.6% (inactive)
19,CC(C)c1ccc(/C=C/C(=O)NCCCN2CCOCC2)cc1,-19.8% (inactive)
20,CCCCn1nc(C(=O)Nc2cccc(C(=O)NC3CC3)c2)c2ccccc2c1=O,-5.5% (inactive)
21,Oc1ccc(Cl)cc1C1C=C(c2ccc3c(c2)OCO3)NC(c2c(F)cccc2Cl)N1 (stereo unspecified),25.7% (inactive)
22,CC(C)Cc1nnc(NC(=O)CCNC(=O)c2ccccc2Cl)s1,6.33% (inactive)
